Laboratory results from PubChem BioAssay (Tox21).
Results filed as inconclusive are left out. Values without a mark were called inactive. The source made the active and inactive calls. The call rests on the fitted dose curve.

Experiment: p53 small molecule agonists, cell-based qHTS assay with human liver microsomes: qHTS cell viability counter screen (AID 1963579); further: nearly all actives have a fitted effect of over 45% in size
Conditions: p53RE-bla HCT-116 viability, ATP luminescence, 16 h, HLM; series mostly up to 66 µM; activity change, negative = cytotoxicity: at the top concentration
Excerpt: National Center for Advancing Translational Sciences [NCATS]
Division of Preclinical Innovation [DPI]
U.S. Environmental Protection Agency [EPA]
National Institutes of Environmental Health Sciences [NIEHS]
National Toxicology Program [NTP]
U.S. Food and Drug Administration [FDA]
p53, a tumor suppressor protein, is activated following cellular insult, including DNA damage and other cellular stresses. The activation of p53 regulates cell fate by inducing DNA repair, cell cycle arrest, apoptosis, or cellular senescence. The activation of p53, therefore, is a good indicator of DNA damage and other cellular stresses. […] The activation of the reporter gene under culture conditions can be detected by fluorescence intensity. This cell line was used to screen the Tox21 10K compound library in the condition of presence of human liver microsomes and to identify agonists that activate the p53 signaling pathway after in vitro metabolic activation (Ooka et al., Archive of Toxicology 96:1975-1987, 2022).
Tox21 Assay Protocol Summary:
The p53RE-bla cells were dispensed at 4,000cells/3ul/well in 1536-well black-clear bottom plates. After the assay plates were incubated at 37 C, 5% CO2 incubator for 5 hours, 23 nL of compounds dissolved in DMSO, positive controls or DMSO only was transferred to the assay plate. Following compound addition, 3 uL of human liver microsomes (XenoTech, Kansas City, KS) at final concentration of 0.5 mg/mL and 1uL of B-Nicotinamide adenine dinucleotide 2'-phosphate (NADPH) at final concentration of 0.5 mg/mL were transferred to the assay plate. The plates were incubated at 37 C for 16 hours. 1 uL of LiveBLAzer detection mixture was added to each well and the plates were incubated at room temperature in the dark for 2 h. Fluorescence intensity at 460 and 530 nm emission and 405 nm excitation were measured by an Envision plate reader. For cell viability readout that measures cytotoxicity, 4 ul/well of CellTiter-Glo reagent was added into the assay plates using a Flying Reagent Dispenser. After 30 min incubation at room temperature, the luminescence intensity in the plates was measured using a ViewLux plate reader.
On the % scale 0 is the no-effect control and ±100 the full control effect; potency means the concentration at half of the fitted maximal effect.

Going from `CCC(C)n1ncn(-c2ccc(N3CCN(c4ccc(OC[C@H]5CO[C@](Cn6cncn6)(c6ccc(Cl)cc6Cl)O5)cc4)CC3)cc2)c1=O` (stereo not given in full) to `CC[C@@H]([C@H](C)O)n1ncn(-c2ccc(N3CCN(c4ccc(OC[C@@H]5CO[C@@](Cn6cncn6)(c6ccc(F)cc6F)C5)cc4)CC3)cc2)c1=O`, the “activity change, negative = cytotoxicity” value falls from 15.2% [at 30.3 µM] to 6.77% [at 30.3 µM].

Compared with `CCCCCCCCCCCCCCCCN`, `CCCCCCCCCCC[C@@H](C[C@@H]1OC(=O)[C@H]1CCCCCC)OC(=O)[C@H](CC(C)C)NC=O` is higher in “activity change, negative = cytotoxicity” value: -17.9% [at 30.3 µM] for the first, -2.89% [at 30.3 µM] for the second.

First: CCCN(CCc1cccs1)[C@H]1CCc2c(O)cccc2C1
Second: CCCCNc1cc(C(=O)O)cc(S(N)(=O)=O)c1Oc1ccccc1
The “activity change, negative = cytotoxicity” value of the first is lower: -1.5% [at 30.3 µM] for the first, 1.41% [at 30.3 µM] for the second.

Compared with `C[N+](C)(C)CCOC(N)=O`, `C#CCN(C)CCCOc1ccc(Cl)cc1Cl` is higher in “activity change, negative = cytotoxicity” value: -3.45% [at 30.3 µM] for the first, 5.53% [at 30.3 µM] for the second.

Going from `Cc1ccccc1S` to `Clc1ccc(Cn2c(CN3CCCC3)nc3ccccc32)cc1`, the “activity change, negative = cytotoxicity” value falls from -3.79% [at 30.3 µM] to -13.1% [at 30.3 µM].

Compared with `C[C@@H]1C[C@H]2[C@@H]3C[C@H](F)C4=CC(=O)C(Cl)=C[C@]4(C)[C@@]3(F)[C@@H](O)C[C@]2(C)[C@@]1(O)C(=O)CO`, `Cc1onc(-c2c(Cl)cccc2Cl)c1C(=O)N[C@@H]1C(=O)N2[C@@H]1SC(C)(C)[C@@H]2C(=O)O` is higher in “activity change, negative = cytotoxicity” value: -4.67% [at 30.3 µM] for the first, 1.41% [at 30.3 µM] for the second.

Going from `CCN(CC)c1ccc(C(=C2C=CC(=[N+](CC)CC)C=C2)c2cc(S(=O)(=O)O)ccc2S(=O)(=O)[O-])cc1` to `CN(Cc1ccc(C(C)(C)C)cc1)Cc1cccc2ccccc12`, the “activity change, negative = cytotoxicity” value rises from -25% [at 30.3 µM] to -1.14% [at 30.3 µM].

For `Cc1ccc(C(C)OC(=O)C2(C)CCC(C(=O)O)C2(C)C)cc1` (stereo not given), the “activity change, negative = cytotoxicity” value was -6.25% [at 30.3 µM].

Compared with `CC1(C)CCC[C@]2(C)[C@H]3CC(=O)O[C@]3(C)CC[C@@H]12`, `C[Si](C)(C)C` is higher in “activity change, negative = cytotoxicity” value: -18.4% for the first, 0.0131% for the second.

Compared with `S=P(N1CC1)(N1CC1)N1CC1`, `Cc1cc2c(cc1C(F)(F)F)N(C(=O)Nc1ccc(Oc3cccnc3C)nc1)CC2` is lower in “activity change, negative = cytotoxicity” value: -5.39% for the first, -21.5% for the second.

Compared with `C=Cc1ccncc1`, `C/C(C=O)=C\c1ccccc1` is lower in “activity change, negative = cytotoxicity” value: 3.07% for the first, -0.345% for the second.

Going from `SCCOCCOCCS` to `CCCCOC(=O)c1ccccc1C(=O)OCC(CC)CCCC` (stereo not given), the “activity change, negative = cytotoxicity” value rises from -21.1% to 7.12%.

Going from `COC(OC)(C(=O)c1ccccc1)c1ccccc1` to `CC(C)(C)c1ccc(C(=O)O)cc1`, the “activity change, negative = cytotoxicity” value rises from -15.7% to 4.78%.

First: CCCCCCCCCCOC(=O)c1ccccc1C(=O)OCCCCCCCC
Second: CCC(=O)OCCc1ccccc1
The “activity change, negative = cytotoxicity” value of the first is lower: -3.5% for the first, 0.841% for the second.

First: CCN(CC)c1cccc(O)c1
Second: CCCCCc1ccc(O)cc1
The “activity change, negative = cytotoxicity” value of the first is higher: 5.33% for the first, -0.261% for the second.

First: CC/C=C\CC/C=C/CO
Second: CC[N+](C)(CC)CC
The “activity change, negative = cytotoxicity” value of the first is higher: -0.0273% for the first, -1.12% for the second.

Going from `O=[N+]([O-])c1ccc(Cl)cc1Cl` to `Cc1ccc(C=O)cc1C`, the “activity change, negative = cytotoxicity” value rises from -5.25% to 6.18%.

Going from `CO[Si](C)(OC)OC` to `CC(=O)C(=O)CC(C)C`, the “activity change, negative = cytotoxicity” value rises from -0.418% to 4.75%.

For `Nc1nc(-c2ccccc2)cs1`, the “activity change, negative = cytotoxicity” value was 5.18%.

Compared with `C=C/C=C/C=C/CCCCC`, `Nc1ccc2c(c1)CN1C(=O)c3ccccc3C1=N2` is lower in activity change, negative = cytotoxicity: 1.88% [at 13.5 µM] for the first, -28.3% [at 13.5 µM] for the second.

With `CC(CN)CC(C)(C)CCN` (stereo not given) the “activity change, negative = cytotoxicity” value was 1.78% [at 172 µM].

For `CCCCOC(=O)CC#N`, the Potency was 17 µM (active).
